Experimental data published in the supplement of paper PMC11732987, “Enantioselective OTUD7B fragment discovery through chemoproteomics screening and high-throughput optimisation” (Communications Chemistry, 2025).

Legend:
Experiment in all cases: log2 ratio of Biotin-Ahx-Ub-VS probe labelling (fragment/DMSO); higher = less target engagement (more negative = stronger competition), active = hit call of the paper (q ≤ 0.05, log2 ratio ≤ -1)
Details in all cases: compound concentration: 200 uM; treatment time: 3 h
[1] = biological target: T1, USP42 (UniProt Q9H9J4)
T1 sequence (whole entry): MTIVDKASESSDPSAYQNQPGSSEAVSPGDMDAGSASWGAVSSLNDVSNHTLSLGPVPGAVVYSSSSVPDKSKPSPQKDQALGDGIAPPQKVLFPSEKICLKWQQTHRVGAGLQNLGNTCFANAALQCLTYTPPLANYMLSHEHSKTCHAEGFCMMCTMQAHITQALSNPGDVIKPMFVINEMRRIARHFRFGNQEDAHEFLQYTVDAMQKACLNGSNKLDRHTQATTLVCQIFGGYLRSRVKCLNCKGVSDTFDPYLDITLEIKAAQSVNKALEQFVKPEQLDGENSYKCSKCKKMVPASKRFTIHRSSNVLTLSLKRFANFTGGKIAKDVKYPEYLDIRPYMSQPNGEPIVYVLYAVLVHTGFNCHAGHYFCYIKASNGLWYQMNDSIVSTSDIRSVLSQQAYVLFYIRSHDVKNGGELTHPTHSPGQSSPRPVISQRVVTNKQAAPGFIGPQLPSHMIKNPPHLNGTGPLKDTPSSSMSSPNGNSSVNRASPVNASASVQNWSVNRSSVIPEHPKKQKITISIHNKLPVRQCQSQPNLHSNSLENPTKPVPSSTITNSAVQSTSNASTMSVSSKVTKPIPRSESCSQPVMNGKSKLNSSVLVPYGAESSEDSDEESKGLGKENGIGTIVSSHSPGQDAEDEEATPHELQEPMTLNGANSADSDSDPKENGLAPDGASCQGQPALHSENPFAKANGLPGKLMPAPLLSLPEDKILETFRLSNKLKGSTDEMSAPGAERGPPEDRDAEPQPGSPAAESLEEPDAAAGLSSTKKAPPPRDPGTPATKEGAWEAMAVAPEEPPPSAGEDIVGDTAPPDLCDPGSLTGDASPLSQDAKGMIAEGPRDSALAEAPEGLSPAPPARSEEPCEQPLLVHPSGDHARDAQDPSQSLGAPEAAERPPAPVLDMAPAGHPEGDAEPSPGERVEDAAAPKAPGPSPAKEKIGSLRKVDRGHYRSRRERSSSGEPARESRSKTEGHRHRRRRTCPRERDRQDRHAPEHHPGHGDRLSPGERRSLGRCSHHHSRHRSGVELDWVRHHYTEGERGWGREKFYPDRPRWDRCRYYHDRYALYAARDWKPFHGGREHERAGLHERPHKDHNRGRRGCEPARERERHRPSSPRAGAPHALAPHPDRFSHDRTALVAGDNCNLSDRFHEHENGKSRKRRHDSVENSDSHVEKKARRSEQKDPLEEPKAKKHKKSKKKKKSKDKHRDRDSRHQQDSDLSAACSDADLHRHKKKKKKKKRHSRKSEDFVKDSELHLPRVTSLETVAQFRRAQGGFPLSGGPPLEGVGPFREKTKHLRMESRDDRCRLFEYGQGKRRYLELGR
How it was run: (§1)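 HEK293T lysate (495 µg per sample, in Tris/CHAPS/IGEPAL buffer with protease inhibitors) was exposed in triplicate for 3 h to fragment at 200 µM or to vehicle, then to Biotin-Ahx-Ub-VS at 0.5 µM final for 1 h. Labelled DUBs were enriched on NeutrAvidin, digested with LysC and trypsin, and analysed by diaPASEF LC-MS/MS. Spectronaut label-free quantities were normalised to the global median, and values are average log2 ratios of fragment over vehicle from an unpaired t-test. Only proteins with ≥2 unique peptides were used.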

[2] = biological target: USP46 (UniProt P62068)
Chain of USP46 (P62068 whole entry): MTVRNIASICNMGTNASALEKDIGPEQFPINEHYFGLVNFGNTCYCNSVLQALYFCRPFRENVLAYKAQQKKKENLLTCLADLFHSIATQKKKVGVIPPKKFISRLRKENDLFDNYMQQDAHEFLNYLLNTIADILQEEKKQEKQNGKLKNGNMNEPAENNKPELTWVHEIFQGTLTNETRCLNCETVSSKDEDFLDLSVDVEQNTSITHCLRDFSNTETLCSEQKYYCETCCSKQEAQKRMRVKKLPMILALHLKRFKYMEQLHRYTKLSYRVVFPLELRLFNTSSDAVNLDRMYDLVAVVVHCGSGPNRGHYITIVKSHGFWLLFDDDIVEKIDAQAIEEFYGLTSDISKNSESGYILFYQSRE
How it was run: as §1

[3] = biological target: T2, USP47 (UniProt Q96K76)
T2 sequence (whole entry): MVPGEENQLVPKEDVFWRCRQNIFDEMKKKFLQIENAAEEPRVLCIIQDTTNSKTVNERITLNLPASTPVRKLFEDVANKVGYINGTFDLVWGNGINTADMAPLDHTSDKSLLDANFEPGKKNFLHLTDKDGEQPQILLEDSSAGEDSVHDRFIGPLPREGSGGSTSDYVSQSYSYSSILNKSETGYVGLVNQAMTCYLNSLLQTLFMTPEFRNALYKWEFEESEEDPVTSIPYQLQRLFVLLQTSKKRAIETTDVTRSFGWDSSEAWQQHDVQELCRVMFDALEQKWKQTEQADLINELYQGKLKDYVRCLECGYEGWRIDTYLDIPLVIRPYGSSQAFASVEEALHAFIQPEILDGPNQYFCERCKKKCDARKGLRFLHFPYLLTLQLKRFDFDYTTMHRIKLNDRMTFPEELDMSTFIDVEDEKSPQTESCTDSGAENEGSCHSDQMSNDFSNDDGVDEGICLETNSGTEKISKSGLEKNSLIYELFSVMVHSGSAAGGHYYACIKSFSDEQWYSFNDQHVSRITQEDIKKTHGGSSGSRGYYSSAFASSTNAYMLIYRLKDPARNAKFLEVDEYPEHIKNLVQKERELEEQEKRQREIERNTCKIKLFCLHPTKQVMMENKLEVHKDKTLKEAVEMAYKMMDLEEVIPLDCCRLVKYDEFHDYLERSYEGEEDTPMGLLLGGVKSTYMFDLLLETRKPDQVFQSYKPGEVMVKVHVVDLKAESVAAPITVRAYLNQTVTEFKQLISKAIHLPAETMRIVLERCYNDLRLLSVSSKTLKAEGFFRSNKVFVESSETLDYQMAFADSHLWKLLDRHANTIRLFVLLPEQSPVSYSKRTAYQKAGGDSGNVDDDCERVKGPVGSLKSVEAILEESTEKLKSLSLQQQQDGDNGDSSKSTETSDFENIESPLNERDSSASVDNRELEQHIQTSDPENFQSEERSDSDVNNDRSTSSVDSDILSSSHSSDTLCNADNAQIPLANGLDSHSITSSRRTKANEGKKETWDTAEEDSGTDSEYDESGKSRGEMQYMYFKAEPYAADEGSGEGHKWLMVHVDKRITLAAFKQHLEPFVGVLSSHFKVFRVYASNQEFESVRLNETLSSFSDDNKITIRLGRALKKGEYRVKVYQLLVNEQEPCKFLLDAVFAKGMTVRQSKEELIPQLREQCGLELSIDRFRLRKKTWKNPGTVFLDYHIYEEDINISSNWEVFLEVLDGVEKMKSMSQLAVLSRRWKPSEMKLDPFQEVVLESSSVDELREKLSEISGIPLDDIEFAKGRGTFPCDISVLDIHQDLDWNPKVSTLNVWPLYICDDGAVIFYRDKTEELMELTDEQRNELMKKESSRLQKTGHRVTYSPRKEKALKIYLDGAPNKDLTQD
How it was run: as §1

[4] = biological target: T3, USP48 (UniProt Q86UV5)
T3 sequence (whole entry): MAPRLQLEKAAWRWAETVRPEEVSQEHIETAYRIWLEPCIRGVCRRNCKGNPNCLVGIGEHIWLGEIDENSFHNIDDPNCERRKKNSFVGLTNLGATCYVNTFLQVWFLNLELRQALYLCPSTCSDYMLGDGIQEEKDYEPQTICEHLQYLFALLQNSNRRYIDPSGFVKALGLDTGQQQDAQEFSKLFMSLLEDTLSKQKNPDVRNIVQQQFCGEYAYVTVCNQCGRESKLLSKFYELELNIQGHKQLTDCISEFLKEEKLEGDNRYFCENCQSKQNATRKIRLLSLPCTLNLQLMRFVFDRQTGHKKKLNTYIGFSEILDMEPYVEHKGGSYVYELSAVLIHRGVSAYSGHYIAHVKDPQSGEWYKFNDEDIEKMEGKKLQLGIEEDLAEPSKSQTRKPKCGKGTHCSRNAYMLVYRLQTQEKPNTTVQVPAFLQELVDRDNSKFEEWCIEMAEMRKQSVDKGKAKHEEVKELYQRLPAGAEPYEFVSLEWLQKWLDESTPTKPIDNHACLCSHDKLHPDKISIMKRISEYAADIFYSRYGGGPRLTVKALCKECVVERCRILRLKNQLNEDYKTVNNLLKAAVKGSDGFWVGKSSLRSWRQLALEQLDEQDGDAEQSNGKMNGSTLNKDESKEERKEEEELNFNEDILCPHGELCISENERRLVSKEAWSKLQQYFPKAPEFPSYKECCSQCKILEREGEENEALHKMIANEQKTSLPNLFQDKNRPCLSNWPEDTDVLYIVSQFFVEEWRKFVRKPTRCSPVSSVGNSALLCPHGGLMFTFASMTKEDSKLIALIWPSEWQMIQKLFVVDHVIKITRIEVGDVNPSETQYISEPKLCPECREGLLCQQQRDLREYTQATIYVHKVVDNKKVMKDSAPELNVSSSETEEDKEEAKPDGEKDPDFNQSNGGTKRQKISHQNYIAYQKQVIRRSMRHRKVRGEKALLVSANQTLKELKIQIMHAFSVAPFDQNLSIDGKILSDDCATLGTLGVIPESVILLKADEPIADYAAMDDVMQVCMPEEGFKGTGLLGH
How it was run: as §1

[5] = biological target: T4, USP5 (UniProt P45974)
T4 sequence (whole entry): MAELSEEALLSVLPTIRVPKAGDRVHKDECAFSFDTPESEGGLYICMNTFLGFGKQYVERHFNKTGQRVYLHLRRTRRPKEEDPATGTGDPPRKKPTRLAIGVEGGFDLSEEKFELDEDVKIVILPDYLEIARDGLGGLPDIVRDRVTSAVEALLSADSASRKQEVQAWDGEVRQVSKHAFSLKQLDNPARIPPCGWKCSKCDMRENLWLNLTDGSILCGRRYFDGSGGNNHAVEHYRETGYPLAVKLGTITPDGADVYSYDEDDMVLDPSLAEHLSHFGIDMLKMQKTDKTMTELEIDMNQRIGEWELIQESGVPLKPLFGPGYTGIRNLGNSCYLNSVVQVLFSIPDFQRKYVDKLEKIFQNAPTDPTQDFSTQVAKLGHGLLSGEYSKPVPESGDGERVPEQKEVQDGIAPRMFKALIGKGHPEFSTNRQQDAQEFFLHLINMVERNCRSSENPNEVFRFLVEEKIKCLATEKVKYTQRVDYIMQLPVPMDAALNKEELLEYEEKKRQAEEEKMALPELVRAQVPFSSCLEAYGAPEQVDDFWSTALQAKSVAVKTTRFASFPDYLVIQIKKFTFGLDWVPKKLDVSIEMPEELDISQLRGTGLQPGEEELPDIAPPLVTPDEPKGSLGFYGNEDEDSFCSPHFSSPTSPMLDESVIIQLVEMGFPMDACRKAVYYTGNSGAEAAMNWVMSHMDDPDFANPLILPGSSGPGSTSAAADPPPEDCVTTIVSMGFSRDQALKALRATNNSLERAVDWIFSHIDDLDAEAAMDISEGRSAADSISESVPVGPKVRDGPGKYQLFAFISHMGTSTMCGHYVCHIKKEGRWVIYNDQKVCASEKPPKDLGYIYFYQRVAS
How it was run: as §1

[6] = biological target: USP54 (UniProt Q70EL1)
Chain of USP54 (Q70EL1 whole entry): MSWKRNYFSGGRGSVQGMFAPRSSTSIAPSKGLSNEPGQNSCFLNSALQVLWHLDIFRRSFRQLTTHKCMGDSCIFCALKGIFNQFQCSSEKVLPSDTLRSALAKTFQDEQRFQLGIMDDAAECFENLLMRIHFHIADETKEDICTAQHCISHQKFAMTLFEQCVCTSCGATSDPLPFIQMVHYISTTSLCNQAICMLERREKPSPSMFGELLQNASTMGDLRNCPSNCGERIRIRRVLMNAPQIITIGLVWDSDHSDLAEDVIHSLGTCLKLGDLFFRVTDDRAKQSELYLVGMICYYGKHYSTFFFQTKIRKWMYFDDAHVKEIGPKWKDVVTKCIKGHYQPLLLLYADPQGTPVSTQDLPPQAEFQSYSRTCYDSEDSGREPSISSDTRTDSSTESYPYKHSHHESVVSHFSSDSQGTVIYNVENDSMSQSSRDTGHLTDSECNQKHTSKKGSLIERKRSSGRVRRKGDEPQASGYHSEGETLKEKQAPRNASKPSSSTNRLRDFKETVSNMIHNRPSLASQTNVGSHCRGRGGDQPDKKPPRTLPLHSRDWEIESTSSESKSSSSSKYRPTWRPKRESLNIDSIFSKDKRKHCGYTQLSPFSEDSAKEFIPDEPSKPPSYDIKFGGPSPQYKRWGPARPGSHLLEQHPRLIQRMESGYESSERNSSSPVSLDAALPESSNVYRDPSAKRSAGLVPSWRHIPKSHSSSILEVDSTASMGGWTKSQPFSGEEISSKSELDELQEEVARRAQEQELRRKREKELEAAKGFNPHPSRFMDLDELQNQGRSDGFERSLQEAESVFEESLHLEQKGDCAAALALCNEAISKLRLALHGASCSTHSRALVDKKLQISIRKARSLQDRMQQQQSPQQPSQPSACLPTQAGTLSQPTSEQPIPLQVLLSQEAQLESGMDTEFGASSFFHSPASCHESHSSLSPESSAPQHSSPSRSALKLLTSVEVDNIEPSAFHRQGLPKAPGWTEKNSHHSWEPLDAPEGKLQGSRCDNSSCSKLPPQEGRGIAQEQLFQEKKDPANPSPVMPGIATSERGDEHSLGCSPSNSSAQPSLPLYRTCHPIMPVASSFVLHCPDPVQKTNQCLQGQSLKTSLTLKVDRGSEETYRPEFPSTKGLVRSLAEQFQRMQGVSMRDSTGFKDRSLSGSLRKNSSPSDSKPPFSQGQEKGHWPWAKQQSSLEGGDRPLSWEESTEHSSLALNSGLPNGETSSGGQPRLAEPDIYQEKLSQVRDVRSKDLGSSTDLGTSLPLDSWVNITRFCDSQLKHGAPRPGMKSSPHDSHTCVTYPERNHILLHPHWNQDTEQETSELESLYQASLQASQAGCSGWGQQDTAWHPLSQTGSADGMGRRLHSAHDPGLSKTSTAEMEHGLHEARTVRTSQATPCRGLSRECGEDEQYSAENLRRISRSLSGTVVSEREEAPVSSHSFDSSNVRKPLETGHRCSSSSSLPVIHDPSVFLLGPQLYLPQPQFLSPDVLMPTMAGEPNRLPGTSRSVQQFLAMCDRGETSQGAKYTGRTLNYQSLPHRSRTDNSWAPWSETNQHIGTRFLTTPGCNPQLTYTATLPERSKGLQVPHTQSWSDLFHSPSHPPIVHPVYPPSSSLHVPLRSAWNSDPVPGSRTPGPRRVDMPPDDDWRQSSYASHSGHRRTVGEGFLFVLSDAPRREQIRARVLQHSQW
How it was run: as §1

[7] = biological target: USP7 (UniProt Q93009)
Chain of USP7 (Q93009 whole entry, looked up): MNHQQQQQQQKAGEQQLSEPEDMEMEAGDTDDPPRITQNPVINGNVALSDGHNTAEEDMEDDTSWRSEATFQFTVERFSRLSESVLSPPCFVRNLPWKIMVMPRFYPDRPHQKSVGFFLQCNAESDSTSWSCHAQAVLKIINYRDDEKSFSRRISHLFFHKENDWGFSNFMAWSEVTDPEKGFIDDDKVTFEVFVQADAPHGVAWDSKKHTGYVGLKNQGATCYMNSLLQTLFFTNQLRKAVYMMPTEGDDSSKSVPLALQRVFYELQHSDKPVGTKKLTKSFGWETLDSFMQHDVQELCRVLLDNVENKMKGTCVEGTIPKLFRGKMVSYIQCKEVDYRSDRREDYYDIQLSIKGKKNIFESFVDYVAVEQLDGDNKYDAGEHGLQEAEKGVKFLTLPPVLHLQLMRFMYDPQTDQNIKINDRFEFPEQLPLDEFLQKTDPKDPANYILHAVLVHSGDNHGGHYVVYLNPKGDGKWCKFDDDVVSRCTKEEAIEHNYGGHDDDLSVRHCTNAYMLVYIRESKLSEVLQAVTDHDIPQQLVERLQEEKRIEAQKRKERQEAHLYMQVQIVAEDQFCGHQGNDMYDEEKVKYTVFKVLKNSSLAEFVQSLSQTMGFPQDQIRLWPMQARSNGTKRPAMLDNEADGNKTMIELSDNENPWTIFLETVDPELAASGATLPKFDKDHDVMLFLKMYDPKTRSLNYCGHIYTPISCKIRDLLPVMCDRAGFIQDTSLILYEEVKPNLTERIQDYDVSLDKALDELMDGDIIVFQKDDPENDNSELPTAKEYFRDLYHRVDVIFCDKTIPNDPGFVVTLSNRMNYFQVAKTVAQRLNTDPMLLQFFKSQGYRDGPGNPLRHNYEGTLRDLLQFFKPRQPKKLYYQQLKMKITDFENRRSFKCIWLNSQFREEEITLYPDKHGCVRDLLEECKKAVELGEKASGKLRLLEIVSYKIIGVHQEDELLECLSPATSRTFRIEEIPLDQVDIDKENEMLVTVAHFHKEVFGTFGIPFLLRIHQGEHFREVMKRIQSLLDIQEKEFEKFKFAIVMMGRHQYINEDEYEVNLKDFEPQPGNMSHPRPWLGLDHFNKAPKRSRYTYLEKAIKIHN
How it was run: as §1

[8] = biological target: T5, USP8 (UniProt P40818)
T5 sequence (whole entry): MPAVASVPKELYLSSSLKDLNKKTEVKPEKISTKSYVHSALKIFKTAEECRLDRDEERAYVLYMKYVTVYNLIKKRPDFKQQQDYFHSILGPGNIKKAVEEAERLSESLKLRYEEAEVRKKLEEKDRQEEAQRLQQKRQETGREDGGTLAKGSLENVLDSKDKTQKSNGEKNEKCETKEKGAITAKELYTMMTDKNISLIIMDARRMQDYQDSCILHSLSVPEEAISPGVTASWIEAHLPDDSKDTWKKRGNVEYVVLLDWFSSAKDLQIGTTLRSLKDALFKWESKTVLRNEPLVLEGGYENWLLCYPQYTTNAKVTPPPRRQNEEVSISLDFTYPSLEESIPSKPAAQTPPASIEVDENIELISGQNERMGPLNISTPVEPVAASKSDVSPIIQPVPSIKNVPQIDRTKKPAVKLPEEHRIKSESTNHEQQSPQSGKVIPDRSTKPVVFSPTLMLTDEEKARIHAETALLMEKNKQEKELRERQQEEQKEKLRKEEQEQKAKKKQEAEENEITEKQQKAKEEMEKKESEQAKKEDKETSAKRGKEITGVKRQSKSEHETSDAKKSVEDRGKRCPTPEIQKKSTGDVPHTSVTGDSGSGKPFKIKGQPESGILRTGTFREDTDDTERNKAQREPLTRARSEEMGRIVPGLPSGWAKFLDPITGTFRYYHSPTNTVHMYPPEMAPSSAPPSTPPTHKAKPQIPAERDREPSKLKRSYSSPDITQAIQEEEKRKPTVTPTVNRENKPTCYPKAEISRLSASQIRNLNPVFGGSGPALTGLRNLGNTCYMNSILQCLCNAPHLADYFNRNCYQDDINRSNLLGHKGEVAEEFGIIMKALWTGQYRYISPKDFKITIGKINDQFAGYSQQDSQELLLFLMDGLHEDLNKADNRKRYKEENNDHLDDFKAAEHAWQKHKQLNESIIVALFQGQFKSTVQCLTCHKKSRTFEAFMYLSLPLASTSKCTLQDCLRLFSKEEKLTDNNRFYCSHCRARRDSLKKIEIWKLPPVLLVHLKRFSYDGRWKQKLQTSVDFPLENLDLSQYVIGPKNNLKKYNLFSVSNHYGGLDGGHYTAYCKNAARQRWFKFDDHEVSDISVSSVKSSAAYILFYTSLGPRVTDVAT
How it was run: as §1

Measured: log2 ratio of Biotin-Ahx-Ub-VS probe labelling

CC(NC(=O)CCl)c1csc(-c2ccccc2)n1.Cl (stereo not drawn)
inactive: [1] -0.201 | [2] -0.41 | [3] 0.0356 | [4] -0.587 | [5] -0.0456 | [6] 0.348 | [7] -0.457 | [8] -0.318
